# Results published in PubChem BioAssay (NCI).
# The panel holds about 83,000 compounds, 20% with a hit somewhere; the sample as a whole holds those more often.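 48-hour exposure, single concentration, 96-well plates; percent growth endpoint where 0 means no net growth. Active: below 10.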 A number with no mark means an inactive call. Activity calls are given as the source filed them.
# What was measured:
# Assay in all cases: NCI-60 one-dose screen, 48 h (100 = growth as untreated, 0 = no growth, -100 = all killed)
# Conditions in all cases: 10 µM unless noted
# [1] = system: DU-145 prostate
# [2] = system: K-562 leukemia
# [3] = system: MALME-3M melanoma
# [4] = system: MDA-MB-231 breast
# [5] = system: RXF 393 renal
# [6] = system: SF-268 CNS
# [7] = system: SF-295 CNS
# [8] = system: SF-539 CNS
# [9] = system: UACC-257 melanoma
# [10] = system: M14 melanoma
Structure (SMILES),growth [1],growth [2],growth [3],growth [4],growth [5],growth [6],growth [7],growth [8],growth [9],growth [10]
C#CCOc1cccc(Nc2ncnc3ccc(NC(=O)CCl)cc23)c1,-1.66% (active),-13.1% (active),-76.3% (active),-37.8% (active),-77.1% (active),-8.71% (active),-67.7% (active),-86.6% (active),-67.1% (active),-47.8% (active)
O=c1c2cc(-c3ccccc3)sc2nc2sc(-c3ccccc3)nn12,103%,93.8%,94.1%,110%,93.2%,100%,98.8%,107%,90.9%,97.9%
C=CC(=O)NCc1ccc(Nc2nccc(-c3ccc(N4CCCC4)c(C#N)c3)n2)cc1,46.3%,21%,44.9%,75.6%,-1.91% (active),49.7%,22.9%,28%,39.8%,36.1%
OCCNCCCOc1ccc2ncnc(Nc3ccc(Oc4cccc(C(F)(F)F)c4)c(Cl)c3)c2c1,16.3%,1.39% (active),41.1%,-18% (active),-49.3% (active),56%,39.7%,-46.3% (active),54.9%,-60.3% (active)
CCOC(=O)c1c2c(n3ccc(C)cc13)C(=O)c1ccccc1C2=O,102%,75.7%,103%,90.2%,95.6%,96.3%,98.5%,102%,78.2%,84.6%
CS(=O)(=O)c1cccc(-c2c(-c3cccc(OS(N)(=O)=O)c3)nc3sccn23)c1,113%,100%,102%,93%,107%,101%,98.3%,93.5%,106%,105%
C#Cc1cccc(Nc2ncnc3ccc(-c4cncc(NS(C)(=O)=O)c4)cc23)c1,28.3%,37.2%,33.2%,23.7%,7.78% (active),24.1%,37.6%,17%,37.4%,47%
Cc1ccc(/C=N/Nc2nc(Nc3ccccc3)nc(-n3nc(C)cc3C)n2)cc1,40.9%,37.1%,80.8%,51.6%,55.9%,44%,-40.7% (active),56.5%,54.2%,42.9%
CCCNC(=O)Oc1ccc(/C(=C(/C)Cc2ccc(OC)cc2)c2ccc(OCCCN(C)C)cc2)cc1,94.9%,15.3%,82.9%,89.9%,74.7%,84%,88.2%,97.8%,99.2%,71.8%
C#Cc1ccc(NC(=O)c2ccc(/C=C/C(=O)c3nccn3C)cc2)cc1,-86.8% (active),1.98% (active),-38.4% (active),-55.7% (active),-86.3% (active),-28.9% (active),-91.2% (active),-96.7% (active),-19.6% (active),-69.8% (active)
C#CCn1cnc2c(Nc3cccc(NC(=O)C=C)c3)ncnc21,86.4%,72.7%,78.9%,80%,85.2%,63.4%,80.5%,66.8%,75.6%,76.6%
N#Cc1c(-c2ccc(Cl)cc2)nc(SCC(=O)NC2=NN=C(c3ccccc3)CS2)[nH]c1=O,105%,42.4%,75%,78.1%,84.5%,91.4%,107%,91.4%,84%,72.3%
C=C1C(=O)O[C@H]2[C@H]1CC/C(COC(=O)NCc1cc[nH]c1)=C\CC[C@@]1(C)O[C@@H]21,12.4%,16.6%,84.2%,35.4%,31.1%,64.9%,83.5%,50.8%,59.1%,32.7%
Cc1cc(N)c2cc(NC(=O)/C=C\c3ccccc3Cl)ccc2n1,-92.8% (active),-31.9% (active),-76.2% (active),-87.1% (active),-78.2% (active),-76.6% (active),-80.4% (active),-91.3% (active),-49.2% (active),-70.9% (active)
COc1ccc(-c2ccc3cnc4sc(-c5ccc(OC)cc5)nc4c3n2)cc1,107%,96.6%,111%,89.6%,107%,95.4%,100%,91.5%,106%,115%
NC(=O)CCC(C(=O)O)N1C(=O)c2ccc(O)cc2C1=O (stereo not given),118%,72.2%,157%,113%,115%,111%,91.7%,106%,107%,108%
COc1cc2oc(-c3cccc(NC(=O)c4cccc(Br)c4)c3)cc(=O)c2c(OC)c1OC,54.4%,25.8%,53%,63.5%,54.9%,59.7%,40.9%,69%,83.8%,59%
C[C@]12C=CC(=O)C=C1CCC1C2[C@@H](O)C[C@@]2(C)C1CC[C@]2(O)C(=O)COC(=O)CCC(=O)O (stereo not given in full),107%,104%,94.8%,94.7%,126%,105%,116%,96.8%,99.3%,106%
Cc1ccc(-n2c(=S)[nH]c3sc4c(c3c2=O)CCC(=O)C4)cc1,37.8%,17%,50.9%,54.6%,23.8%,48.2%,47.9%,11.8%,54.5%,25.9%
Fc1ccc2[nH]cc(-c3nonc3-c3c[nH]c4ccc(Br)cc34)c2c1,42%,4.21% (active),21.2%,-20.2% (active),77.3%,38.2%,9.73% (active),16.7%,42.7%,-5.26% (active)
COc1ccc(-c2nnc(-c3ccc4c(c3)nc(-c3ccncc3)n4C3CCCCC3)o2)cc1,68.5%,43.3%,82%,63.8%,69.7%,66.7%,67.7%,70.3%,77.6%,70.5%
C=C(C)[C@@H]1CC[C@]2(C(=O)N3CCN(C)CC3)CC[C@]3(C)[C@H](CC[C@@H]4[C@@]5(C)CC(=C/c6ccncc6)/C(=N/O)C(C)(C)[C@@H]5CC[C@]43C)[C@@H]12,77.1%,34.4%,87.4%,65.7%,71.9%,63%,91.6%,83.6%,85.8%,94.5%
O=C1Nc2ccc(I)cc2C1=O,106%,107%,110%,93.5%,91.4%,110%,99.1%,100%,-28.4% (active),95.9%
C=C(C)[C@@H]1CC[C@]2(C(=O)NCC#CCN3CCN(C)CC3)CC[C@]3(C)[C@H](CC[C@@H]4[C@@](C)(CCC#N)[C@H](C(=C)C)CC[C@]43C)[C@@H]12,57.5%,2.05% (active),56.9%,42.1%,39.8%,62.4%,94.2%,66%,56.7%,5.09% (active)
